H9c2 protect – protects H9c2 cardiomyocytes from peroxide injury; H2O2 injury protection, ATPLite, 2 h; 360,000 tested, 0.63% active; protection from H2O2 cell death, % at 20 µM;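 active = compounds giving at least 50% protection of heart cells from peroxide-induced death in the single-dose screen, raw or plate-pattern-corrected value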;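 note: 0% = DMSO wells with peroxide and 100% = DMSO wells without peroxide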
FAS TE block – blocks the thioesterase domain of human fatty acid synthase; P49327; recombinant FAS-TE, OMFH fluorogenic substrate, fluorescence endpoint; inhibition, % at 15 µM; 360,000 tested, 0.67% active; AID 602261;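 active = compounds whose normalised, plate-corrected inhibition of enzyme fluorescence in the single-dose primary screen is 50% or more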;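 note: 0% = DMSO with enzyme and 100% = substrate without enzyme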
Target sequence (P49327 whole entry, looked up, the tested form may be a part): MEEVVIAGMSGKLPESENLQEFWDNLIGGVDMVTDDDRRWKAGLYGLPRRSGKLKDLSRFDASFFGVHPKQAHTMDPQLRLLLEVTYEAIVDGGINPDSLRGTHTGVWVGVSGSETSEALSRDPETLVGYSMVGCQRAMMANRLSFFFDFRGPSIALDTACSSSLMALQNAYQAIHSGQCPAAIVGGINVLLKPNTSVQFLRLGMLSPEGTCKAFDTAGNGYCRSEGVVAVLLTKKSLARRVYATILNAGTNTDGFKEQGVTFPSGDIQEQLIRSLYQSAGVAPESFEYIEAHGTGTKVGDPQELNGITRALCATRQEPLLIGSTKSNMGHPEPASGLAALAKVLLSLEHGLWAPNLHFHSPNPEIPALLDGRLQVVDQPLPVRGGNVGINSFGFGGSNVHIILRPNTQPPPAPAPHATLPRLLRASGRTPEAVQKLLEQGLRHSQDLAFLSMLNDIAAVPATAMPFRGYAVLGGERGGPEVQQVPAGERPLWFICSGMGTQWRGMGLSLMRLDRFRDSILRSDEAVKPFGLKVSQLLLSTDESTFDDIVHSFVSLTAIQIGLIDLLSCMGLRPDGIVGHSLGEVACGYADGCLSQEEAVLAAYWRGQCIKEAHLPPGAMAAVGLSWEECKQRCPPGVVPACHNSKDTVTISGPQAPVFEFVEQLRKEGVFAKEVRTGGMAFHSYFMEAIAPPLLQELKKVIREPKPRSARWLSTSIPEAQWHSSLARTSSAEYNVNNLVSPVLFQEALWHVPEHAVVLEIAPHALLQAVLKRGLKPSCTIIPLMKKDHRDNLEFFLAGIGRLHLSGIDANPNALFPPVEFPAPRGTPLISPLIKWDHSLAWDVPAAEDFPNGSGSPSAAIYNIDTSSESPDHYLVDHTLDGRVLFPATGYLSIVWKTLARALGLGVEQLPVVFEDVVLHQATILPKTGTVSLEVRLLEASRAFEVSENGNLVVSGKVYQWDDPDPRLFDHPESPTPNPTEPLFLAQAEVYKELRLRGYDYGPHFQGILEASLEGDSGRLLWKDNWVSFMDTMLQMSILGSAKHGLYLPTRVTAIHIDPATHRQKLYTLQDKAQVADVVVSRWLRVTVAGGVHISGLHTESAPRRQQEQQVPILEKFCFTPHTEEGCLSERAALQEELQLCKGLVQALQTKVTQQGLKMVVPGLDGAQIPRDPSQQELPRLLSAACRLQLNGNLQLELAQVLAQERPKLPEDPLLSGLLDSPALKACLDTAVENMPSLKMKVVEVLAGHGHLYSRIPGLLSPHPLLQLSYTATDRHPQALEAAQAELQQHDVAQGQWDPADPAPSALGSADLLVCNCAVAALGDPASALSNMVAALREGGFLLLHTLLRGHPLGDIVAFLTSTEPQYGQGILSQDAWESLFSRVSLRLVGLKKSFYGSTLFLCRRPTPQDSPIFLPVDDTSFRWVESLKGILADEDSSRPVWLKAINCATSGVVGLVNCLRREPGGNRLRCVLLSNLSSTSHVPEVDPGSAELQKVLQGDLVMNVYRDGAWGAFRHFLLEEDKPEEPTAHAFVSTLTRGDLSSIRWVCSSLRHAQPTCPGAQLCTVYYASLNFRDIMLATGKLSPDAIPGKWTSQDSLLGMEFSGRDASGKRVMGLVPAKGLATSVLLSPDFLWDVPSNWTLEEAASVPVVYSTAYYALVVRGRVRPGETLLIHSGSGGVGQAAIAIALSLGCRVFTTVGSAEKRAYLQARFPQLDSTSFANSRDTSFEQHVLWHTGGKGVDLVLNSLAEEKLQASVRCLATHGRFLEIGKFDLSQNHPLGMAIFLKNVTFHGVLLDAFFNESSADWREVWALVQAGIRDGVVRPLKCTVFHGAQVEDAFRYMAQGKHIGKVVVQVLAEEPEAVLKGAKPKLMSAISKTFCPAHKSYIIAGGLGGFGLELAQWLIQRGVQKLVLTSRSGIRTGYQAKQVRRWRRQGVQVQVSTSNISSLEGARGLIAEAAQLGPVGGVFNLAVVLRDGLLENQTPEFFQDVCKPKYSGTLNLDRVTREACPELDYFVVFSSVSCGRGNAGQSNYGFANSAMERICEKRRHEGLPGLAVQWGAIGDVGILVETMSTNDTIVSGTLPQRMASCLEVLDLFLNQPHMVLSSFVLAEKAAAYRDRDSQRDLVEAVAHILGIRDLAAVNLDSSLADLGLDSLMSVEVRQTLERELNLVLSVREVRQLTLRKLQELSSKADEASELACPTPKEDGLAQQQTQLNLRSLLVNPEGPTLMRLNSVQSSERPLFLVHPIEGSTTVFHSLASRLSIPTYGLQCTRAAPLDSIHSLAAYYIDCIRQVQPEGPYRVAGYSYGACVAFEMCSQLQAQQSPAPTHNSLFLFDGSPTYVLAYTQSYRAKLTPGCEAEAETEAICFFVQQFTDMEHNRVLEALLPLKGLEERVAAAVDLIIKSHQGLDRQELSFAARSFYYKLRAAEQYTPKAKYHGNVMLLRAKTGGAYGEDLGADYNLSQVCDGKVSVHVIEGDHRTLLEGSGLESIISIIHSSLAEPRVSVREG
Mot1-301 SUMO – blocks SUMOylation pathway, rescuing yeast Mot1-301 growth; S. cerevisiae Mot1-301 growth rescue, ATP luminescence, 38.5C; percent above DMSO median, 100 means doubled; growth rescue, % at 18.8 µM; 320,000 tested, 1% active; AID 2716;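 active = every valid replicate shows activation above 250% relative to neutral control wells; inactive = the rest, any valid replicate at or below 250%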;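 note: OY570 slx delta 5 strain wells were the positive control but not used for scaling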
MPTP inh – permeability transition pore inhibition. isolated mouse mitochondria, Ca2+ swelling absorbance, 30 min. inhibition, % at 10 µM. 360,000 tested, 1.4% active. AID 602449;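 active = inhibition of 50% or more, scaled per plate between neutral and stimulator controls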;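 note: 0% = DMSO wells given calcium and 100% = 1 mM EGTA wells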
CR mimetic SO – caloric restriction mimetics inhibiting age-related superoxide in yeast. superoxide response (% of plate mean), % at 10 µM. 330,000 tested, 0.18% active. S. cerevisiae aged cells, superoxide DHE fluorescence; hits give low values;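 active = superoxide response under a set limit, about three screen SD below normal, cut at about 65% in these data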;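 note: yeast aged for seven days with compound at 30 °C before DHE staining; 100% = average MFI of all compound-treated wells on the plate with controls excluded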
aDG glyco act – increases alpha dystroglycan glycosylation | Pro5-aDG cells, alpha-DG glycosylation AlphaScreen (IIH6); 0% Pro5, 100% B10-LARGE cell signal | activation, % at 10 µM | 360,000 tested, 0.22% active;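 active = activation of at least 8% versus controls, or a plate z-score of at least 8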;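 note: Pro5 are CHO cells carrying HIG-tagged alpha-DG that lacks glycosylation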
Superoxide pick – confirmation of caloric restriction mimetics inhibiting yeast age-related superoxide; superoxide response (% of plate), % at 10 µM; S. cerevisiae aging, superoxide DHE fluorescence; hits give low values; 850 tested, 1% active; shares compounds with CR mimetic SO;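 active = superoxide signal below 65% of the plate average of sample wells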;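 note: cells aged with compound for 7 days at 30 degrees C before staining; 100% equals mean DHE fluorescence of all compound wells on the plate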
DHE counter – DHE fluorescence interference, counter-screen artifact | 850 tested, under 10 active | AID 435000 | shares compounds with CR mimetic SO | S. cerevisiae BY4741, flow cytometry; hits give low values | fluorescence response, % at 10 µM;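 active = fluorescence response below 15%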;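 note: percent of the mean fluorescence averaged over all compound wells on the plate; lower means stronger quenching of DHE signal or ROS scavenging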
FAS-TE inh conf – confirmation of human fatty acid synthase thioesterase inhibitors; shares compounds with FAS TE block; recombinant FAS-TE, OMFH fluorogenic substrate, fluorescence; inhibition, % at 15 µM; 2,300 tested, 45% active;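 active = compounds inhibiting the enzyme by at least 50% at 15 µM in any one of the replicates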;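 note: 0% = enzyme with DMSO only and 100% = wells lacking enzyme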
MPTP counter – mitochondrial membrane potential, counter-screen; shares compounds with MPTP inh; isolated mitochondria, Rhodamine 123 fluorescence; inhibition, % at 10 µM; 5,000 tested, 78% active; AID 624504; in the data active = inhibition above about 22%;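 note: 0% = DMSO vehicle and 100% = positive control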
Active calls of the source: *; x = no result shown. Only some compounds are listed: those with a hit (about 3.8% of all), similar ones and a draw of the others.

SMILES	H9c2 protect	FAS TE block	Mot1-301 SUMO	MPTP inh	CR mimetic SO	aDG glyco act	Superoxide pick	DHE counter	others
CN(C)C(=O)c1cccc(-c2cccc(-c3nc(C(=O)NCc4ccccc4)cc4c3[C@@H](CCO)N(S(=O)C(C)(C)C)C4)c2)c1 (some centres not stated)	44.2	-1.1	x	-1.0	x	-0.3	x	x
Cc1cc(=O)[nH]c(SCC(=O)c2ccc(O)c(O)c2)n1	2.8	-4.9	-1.2	-0.2	85.9	-0.1	x	x
O=C(Nc1ccn(CCCN2CCN(c3ccccn3)CC2)c(=O)n1)OCc1ccccc1	-4.6	-6.0	x	0.1	x	1.0	x	x
Nc1cc2c(cc1Br)-c1ccc(F)cc1C2O (configuration not stated)	-6.6	-0.7	x	-0.4	x	0.0	x	x
Cc1nc2cc(-c3ccc(Br)cc3)[nH]n2c(=O)c1Cl	-13.5	0.3	-14.5	2.0	101.5	-0.2	93.8	89.5
O=C(CN1CCN(C(=O)c2c(F)cccc2F)CC1)Nc1ccccc1C(F)(F)F	1.1	-4.8	215.5	-0.3	52.0*	0.0	108.0	110.2
Cc1cc(C)nc(CCNC(=O)C2CCC(=O)N(Cc3ccccc3F)C2)n1 (configuration not stated)	2.9	-3.2	17.4	-2.5	64.7*	-0.4	94.9	94.8
Cc1ccc2nc(SCC(=O)Nc3cccc(S(=O)(=O)NC4=NCCCCC4)c3)[nH]c2c1	-8.8	-2.4	6.8	2.9	91.6	0.0	x	x
COc1ccc(-n2cnnc2SCC(=O)NC2CCCc3ccccc32)cc1 (configuration not stated)	6.5	-3.2	-5.8	-0.4	93.2	0.0	x	x
C=Cc1ccc(Cn2c(C)c(C(=O)NCCC#N)sc2=O)cc1	3.3	-5.9	x	1.0	x	-0.2	x	x
CC(C)OC(=O)c1ccc2nc3ccccc3nc2c1	-17.6	6.5	615.9	0.8	53.1*	1.3	82.7	101.2
CN1CCN(CCCN2c3ccccc3Sc3ccc(S(=O)(=O)N(C)C)cc32)CC1	-20.3	10.4	-7.9	1.1	88.0	1.2	x	x
O=C(Nc1cccc(-c2nnc(-c3ccccc3)o2)c1)c1ccco1	25.1	8.8	-1.4	-1.7	90.3	0.2	x	x
O=C(NC1CC1(c1ccccc1)c1ccccc1)c1ccccc1 (configuration not stated)	-1.2	9.7	x	-1.1	x	0.3	x	x
O=C(CN1CCN(c2ccccn2)CC1)Nc1cccc(C(F)(F)F)c1	-3.1	-2.0	1.0	3.6	105.1	0.2	98.4	90.4
Cc1ccc(S(=O)(=O)Nc2ccccc2C(=O)N2CCN(C)CC2)cc1	5.1	-0.4	-9.0	1.9	98.6	-0.1	x	x
CC(=O)Nc1ccc(NC(=O)CSc2ccc(-c3ccc(-n4ccnc4)cc3)nn2)cc1	-3.2	-3.9	204.4	-0.5	111.3	1.8	89.0	112.5
CCC(C)c1ccc(C(C)NC(=S)NC2CCCCC2)cc1 (configuration not stated)	-15.8	17.0	15.2	59.4*	50.4*	3.1	83.6	90.4	MPTP counter=103.4*
CN(Cc1ccccc1F)C(=O)CN1CCN(S(=O)(=O)c2ccc3c(c2)OCCCO3)CC1	0.0	6.8	3.7	0.6	81.5	0.1	x	x
Fc1cccc2sc(Nc3nc4ccccc4s3)nc12	-13.0	-4.0	-5.7	39.3	65.3*	-0.1	93.4	109.5
CCOC(=O)N1CCN(C(=O)COc2cc(=O)n(CC)c3ccccc23)CC1	4.6	0.0	-8.4	0.5	97.9	-0.2	x	x
CN(C)CCCN1c2ccccc2Sc2ccc3ccccc3c21	-9.1	-4.4	x	2.8	x	0.6	x	x
CN(CCO)S(=O)(=O)c1ccc2c(c1)C(=NN)c1cc(S(=O)(=O)N(C)CCO)ccc1-2	8.6	-7.2	11.4	-0.2	65.1*	-0.1	89.2	101.0
O=C(CN(c1ccc2c(c1)OCCO2)S(=O)(=O)c1ccccc1)NCc1ccc(Cl)cc1	5.8	14.8	358.8	1.5	61.8*	-0.2	101.5	91.4
O=C(CCCOc1ccccc1)Nc1ccc(Cl)cn1	0.2	2.6	14.5	1.2	58.3*	-0.4	96.5	88.7
SMILES	H9c2 protect	FAS TE block	Mot1-301 SUMO	MPTP inh	CR mimetic SO	aDG glyco act	Superoxide pick	DHE counter	others
CCCc1cc(C(=O)Nc2cccc([N+](=O)[O-])c2)cs1	-12.7	51.9*	244.9	41.9	64.9*	0.0	95.4	98.5	FAS-TE inh conf=41.0*
Cn1c(=S)[nH]c(=O)c2ncc(=O)[nH]c21	2.7	1.4	9.6	-0.2	62.9*	0.0	103.1	91.4
O=c1cc(-c2ccccc2)nc2cc(-c3ccc(Br)cc3)[nH]n12	3.2	-1.6	200.9	3.0	52.6*	0.1	95.0	95.7
CCS(=O)(=O)N1CCc2nc(-c3ccccc3)sc2C1	-12.2	-2.3	28.6	-0.7	45.8*	0.0	99.2	92.6
Cn1c(=O)c2[nH]c(N3CCCCC3)nc2n(C)c1=O	-4.9	-7.6	-2.6	-1.3	65.5*	-0.1	80.3	89.8
CCc1cccc(C)c1NC(=O)COC(=O)c1ccc2c(c1)S(=O)(=O)c1ccccc1C2=O	14.3	-0.8	8.5	1.0	58.5*	0.1	93.6	96.1
CCc1nc2c(OCc3ccccc3C(=O)OC)cccn2c1N(C)C(=O)Nc1ccccc1OC	-5.9	6.9	x	0.5	x	-0.1	x	x
O=C(NCc1ccccc1)c1ccc(CN2CCC(Cc3ccccc3)CC2)cc1	0.4	4.0	0.3	-0.5	99.8	0.4	x	x
Cc1ccc(C(=O)CSc2n[nH]c(C)n2)cc1	0.2	-6.1	-3.7	0.0	83.2	0.1	x	x
COc1ccc(CN2CCN(Cc3ccc(Br)cc3)CC2)c(OC)c1OC	-7.4	-4.2	22.1	-0.4	45.9*	0.4	93.8	89.0
CCCC(=O)Nc1ccc2c(c1)c1ccccc1n2CC	-3.3	5.1	14.5	-0.4	80.1	0.3	113.2	117.4
